Inconclusive results are not listed. The source made the active and inactive calls. Calls come from the whole dose curve; as a rule, active = well fitted inhibition curve with a large enough effect; inconclusive = small, poorly fitted or top-dose-only effect; inactive = flat fitted curve, though single readings scatter.
Biological target: Luciferin 4-monooxygenase (Photinus pyralis) (UniProt P08659)
Assay: Biochemical firefly luciferase enzyme assay for NPC (AID 624030);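 note: purified P. pyralis luciferase at 10 nM with luciferin and ATP substrate; 0% = DMSO and -100% = full luciferase inhibition by PTC124 control; nearly all actives have a fitted effect of over 70% in size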
Conditions: purified P. pyralis luciferase, luminescence, 5 min; series mostly up to 58.6 µM; activity change, negative = inhibition: at the top concentration
In short: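 Purified P. pyralis luciferase at 10 nM in 50 mM Tris Acetate (final), luminescence read within 5 minutes of enzyme addition to compounds. Activity normalised to PTC124 versus DMSO; concentration-response curves classed by r2, magnitude and activity.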

Sequence of Luciferin 4-monooxygenase (Photinus pyralis) (P08659 whole entry, looked up): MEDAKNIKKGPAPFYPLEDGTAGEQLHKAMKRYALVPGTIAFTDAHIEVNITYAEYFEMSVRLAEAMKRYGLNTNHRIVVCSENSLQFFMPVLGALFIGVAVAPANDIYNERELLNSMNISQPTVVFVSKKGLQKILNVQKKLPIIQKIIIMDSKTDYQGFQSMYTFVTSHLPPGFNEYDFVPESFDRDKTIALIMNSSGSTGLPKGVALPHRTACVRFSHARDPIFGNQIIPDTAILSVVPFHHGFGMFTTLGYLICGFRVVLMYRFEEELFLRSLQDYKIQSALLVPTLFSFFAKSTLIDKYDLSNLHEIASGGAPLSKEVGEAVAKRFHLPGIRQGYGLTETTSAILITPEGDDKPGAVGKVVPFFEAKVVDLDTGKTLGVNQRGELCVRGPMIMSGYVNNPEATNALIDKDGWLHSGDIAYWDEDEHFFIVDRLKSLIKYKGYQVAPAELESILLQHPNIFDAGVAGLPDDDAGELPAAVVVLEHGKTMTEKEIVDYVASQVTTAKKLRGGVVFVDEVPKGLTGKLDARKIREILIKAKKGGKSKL

SMILES	activity change, negative = inhibition
C=C1C[C@@H]2[C@H]3CCC4=CC(=O)C=C[C@]4(C)[C@@]3(F)[C@@H](O)C[C@]2(C)[C@]1(O)C(=O)COC(C)=O	-0.679% (inactive)
CC(=O)OCC(=O)C1(O)CCC2C3CCC4=CC(=O)CCC4(C)C3C(O)CC21C (stereo not given)	-5.54% (inactive)
CC(=O)O[C@@H]1C(=O)O[C@H]2[C@@H]1OC(=O)[C@@H]2OC(C)=O	-14.5% (inactive)
CC(CSC(=O)c1ccccc1)C(=O)N1CC(Sc2ccccc2)CC1C(=O)O (stereo not given)	-1.79% (inactive)
CC1(C)SC2C(NC(=O)C(c3ccccc3)S(=O)(=O)O)C(=O)N2C1C(=O)O (stereo not given)	-6.08% (inactive)
CCN(CC)CCOc1ccc(/C(=C(/Cl)c2ccccc2)c2ccccc2)cc1	6.1% (inactive)
C=C[C@]1(C)C[C@@H](OC(=O)CO)[C@]2(C)C(C)CC[C@]3(CCC(=O)[C@H]32)[C@@H](C)[C@@H]1O (stereo not given in full)	-0.3% (inactive)
CO/N=C1\C[C@]2(C[C@@H]3C[C@H](C/C=C(/C)C[C@@H](C)/C=C\C=C4\CO[C@@H]5[C@@H](O)C(C)=C[C@@H](C(=O)O3)[C@]45O)O2)O[C@@H](/C(C)=C/C(C)C)[C@H]1C	-2.95% (inactive)
OCC1(O)OC[C@@H](O)[C@H](O)[C@@H]1O (stereo not given in full)	-0.233% (inactive)
CCN1C(=O)c2ccccc2C1Nc1cccc(OCCN2CCCCC2)c1 (stereo not given)	1.18% (inactive)

— PubChem BioAssay (NCATS)
